This note sets out measurements from PubChem BioAssay.

Each structure is given as a SMILES string. Active and inactive are the calls of the source. Unless noted, how the calls were made is not given here.

Test [1] is described as follows: compounds binding Alexa647 anti-His antibody – biochemical, small-molecule microarray, 635 nm fluorescence, artefact control for SMM control protein annotation, primary screen (AID 1128).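 Further: score merges feature fluorescence with signal-to-noise for each printed compound spot.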 Particulars: higher = more signal.
Test [2] relates to Human papillomavirus type 1a E7 protein (residues 1-88). Kind of test: HPV1a E7 small-molecule binders, primary screen, biochemical, small-molecule microarray, residues 1-88, 635 nm (AID 1129). Particulars: small-molecule microarray binding, fluorescence 635 nm; higher = more signal.
Test [3] deals with Focal adhesion kinase 1 (Homo sapiens) (UniProt Q05397). Kind of test: PTK2 protein binding on printed compound slides – biochemical, small-molecule microarray, 635/667 nm fluorescence, BSA, DTT, primary screen (AID 1130).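 Further: composite of spot emission at 667 nm and signal to noise over triplicate slides.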 Particulars: 635 nm fluorescence, higher = more signal.
The subject of test [4] is Fibrinogen (Alexa647-labelled). As to the kind of experiment: Alexa647-fibrinogen binding to printed small molecules – biochemical, small-molecule microarray, 635/667 nm fluorescence, artefact control for SMM control-protein annotation, profiling panel (AID 1131).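 Further: z-score merges 667 nm fluorescence with per-spot signal-to-noise over triplicate slides.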 Particulars: fibrinogen-A647 binding fluorescence, higher = more signal.
The target in test [5] is Follistatin (Homo sapiens) (UniProt P19883). Kind of test: FST protein binding to printed compounds – biochemical, small-molecule microarray, 635/667 nm fluorescence, primary screen (AID 1132). The following applies: 635 nm fluorescence, higher = more signal.
Test [6] addresses Fibroblast growth factor 2 (Homo sapiens) (UniProt P09038). Kind of test: basic fibroblast growth factor binding to printed compounds – biochemical, small-molecule microarray, 635/667 nm fluorescence, primary screen (AID 1133). The following applies: FGF2, fluorescence 635/667, higher = more signal.
Test [7] in a line: JC-1 mitochondrial potential readout, lung cancer cells – cell-based, A549, JC-1 fluorescence, basal, 24 h, 100 nL, profiling panel (AID 1138).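 Further: A549 lung adenocarcinoma cells under basal conditions with no added stimulus; test concentration not given here.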 Particulars: higher = more signal.
Test [8] deals with Lefty1. Kind of test: Lefty1 protein binding to printed compounds – biochemical, small-molecule microarray, 635/667 nm fluorescence, primary screen (AID 1139). Particulars: fluorescence 635/667, higher = more signal.
Test [9] deals with wheat germ agglutinin (Triticum aestivum), Alexa647-labelled. Kind of test: Alexa647-WGA lectin binding to printed small molecules – biochemical, small-molecule microarray, 635/667 nm fluorescence, artefact control for SMM control-protein annotation, profiling panel (AID 1140).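 Further: score merges 667 nm feature emission with signal to noise over triplicate slides.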 Particulars: WGA-A647 binding, 635 nm fluorescence, higher = more signal.
Test [10] deals with Luciferin 4-monooxygenase (Photinus pyralis) (UniProt P08659). Kind of test: inhibition of purified Photinus pyralis luciferase – biochemical, luminescence, purified enzyme, 2006 set, primary screen (AID 1141).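 Further: cell-free assay with purified firefly luciferase at 100 ng per well in PBS; test concentration not given here.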 Particulars: purified firefly luciferase, SteadyGlo luminescence, 30 min; higher = more signal, called active from +8 up or from −8 down.
Test [11] has as its system Wnt5a (protein binding on small-molecule microarray). Kind of test: small molecules binding Wnt5a protein – biophysical, small-molecule microarray, 635/667 nm fluorescence, primary screen (AID 1142).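 Further: fluorescence read at 667 nm with signal to noise per printed feature.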 The following applies: 635 nm fluorescence, higher = more signal.
Test [12] can be described thus: ATP-based viability of Huh7 replicon cells – cell-based, CellTiter-Glo luminescence, basal, 48 h, cytotoxicity control for HCV replication inhibitor project, primary screen (AID 1143).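 Further: Huh7 hepatoma cells carrying a hepatitis C replication reporter with no stimulus; test concentration not given here.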 Particulars: higher = more signal, called active from +8 up or from −8 down. A general note: In antiviral work, replicon cells carry a viral genome segment that copies itself.
Test [13] can be described thus: Pseudomonas biofilm growth suppression – PAO1 strain, BacTiter-Glo luminescence, LB-PBS, primary screen (AID 1144). Particulars: P. aeruginosa PAO1 biofilm, 12 h, higher = more signal.
The nature of test [14]: basal CRE-LacZ reporter activity in PC12 – cell-based, unstimulated, primary screen (AID 1145). Particulars: no forskolin, luminescence, 4.5 h, higher = more signal, called active from +8 up or from −8 down.
A short description of test [15]: forskolin-driven CRE-LacZ activity in PC12 – cell-based, CRE-LacZ reporter, forskolin-stimulated, primary screen (AID 1146).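 Further: PC12 cells with 6xCRE LacZ reporter stimulated by forskolin 10 µM; beta-galactosidase reporter signal reflecting CREB driven transcription.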 Particulars: luminescence, 4.5 h, higher = more signal, called active from +8 up or from −8 down.
The target in test [16] is Streptavidin (Streptomyces avidinii) (UniProt P22629). Kind of test: compounds binding control protein streptavidin – biophysical, small-molecule microarray, 635/667 nm fluorescence, artefact control for SMM compound annotation, primary screen (AID 1147).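 Further: signal reflects streptavidin binding to arrayed compounds as a control protein.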 The following applies: higher = more signal.
Test [17] is described as follows: probe aInhba binding on compound microarray – biochemical, small-molecule microarray, 635/667 nm fluorescence, primary screen (AID 1148).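 Further: score merges 667nm spot fluorescence with signal-to-noise for antibody binding to printed compounds.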 The following applies: higher = more signal.
Test [18] deals with Torsin-1A (Homo sapiens) (UniProt O14656). As to the kind of experiment: TOR1A wild-type binding on microarray – cell lysate, small-molecule microarray, lysate, 635/667 nm, primary screen (AID 1149). Particulars: COS7 hTOR1A-WT lysate, 635 nm fluorescence, higher = more signal.
Test [19] has the same target. As to the kind of experiment: torsin A mutant lysate binding on microarrays – cell lysate, small-molecule microarray, COS7 lysate, 635/667 nm fluorescence, primary screen (AID 1150).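 Further: score pools 667 nm emission and signal to noise measuring lysate protein binding.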 Particulars: COS7 hTOR1A mutant lysate, 635 nm fluorescence, higher = more signal.
The test system of test [20] is Sonic hedgehog protein (Shh). Kind of test: Sonic hedgehog microarray binding compounds – biochemical, small-molecule microarray, 635/667 nm fluorescence, primary screen (AID 1151).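 Further: Shh protein binding to compounds spotted on small-molecule microarray slides; score combines spot fluorescence intensity with signal-to-noise across triplicate slides.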 Particulars: 635 nm fluorescence, higher = more signal.

Chain of Torsin-1A (Homo sapiens) (O14656 whole entry, looked up): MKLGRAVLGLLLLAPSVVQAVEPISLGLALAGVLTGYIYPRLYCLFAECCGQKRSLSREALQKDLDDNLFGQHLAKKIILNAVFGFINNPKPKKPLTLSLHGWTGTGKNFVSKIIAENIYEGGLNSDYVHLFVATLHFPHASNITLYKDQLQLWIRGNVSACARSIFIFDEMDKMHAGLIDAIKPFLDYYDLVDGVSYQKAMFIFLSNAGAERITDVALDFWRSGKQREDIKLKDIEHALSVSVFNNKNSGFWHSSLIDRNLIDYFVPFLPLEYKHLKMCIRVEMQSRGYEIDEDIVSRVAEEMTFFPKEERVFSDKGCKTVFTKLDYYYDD
Chain of Luciferin 4-monooxygenase (Photinus pyralis) (P08659 whole entry, looked up): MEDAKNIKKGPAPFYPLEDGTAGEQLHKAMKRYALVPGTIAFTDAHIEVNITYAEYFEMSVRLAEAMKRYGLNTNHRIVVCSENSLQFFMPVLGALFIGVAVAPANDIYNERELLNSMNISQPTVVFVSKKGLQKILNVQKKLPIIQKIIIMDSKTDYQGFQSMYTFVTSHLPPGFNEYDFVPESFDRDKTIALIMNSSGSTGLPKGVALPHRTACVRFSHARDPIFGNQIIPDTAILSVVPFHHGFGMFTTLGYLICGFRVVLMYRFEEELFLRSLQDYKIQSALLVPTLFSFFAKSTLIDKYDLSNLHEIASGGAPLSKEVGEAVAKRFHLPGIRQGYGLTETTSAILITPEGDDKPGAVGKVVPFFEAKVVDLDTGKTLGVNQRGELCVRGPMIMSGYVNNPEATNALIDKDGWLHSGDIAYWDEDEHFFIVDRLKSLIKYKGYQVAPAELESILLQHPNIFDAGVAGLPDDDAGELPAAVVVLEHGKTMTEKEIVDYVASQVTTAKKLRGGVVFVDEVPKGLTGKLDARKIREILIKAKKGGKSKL
Chain of Streptavidin (Streptomyces avidinii) (P22629 whole entry, looked up): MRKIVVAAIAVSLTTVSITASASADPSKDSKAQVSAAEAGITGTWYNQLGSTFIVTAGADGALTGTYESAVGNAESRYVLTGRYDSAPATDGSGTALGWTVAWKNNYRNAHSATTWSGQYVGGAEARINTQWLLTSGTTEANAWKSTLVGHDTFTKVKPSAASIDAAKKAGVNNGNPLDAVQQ
Chain of Fibroblast growth factor 2 (Homo sapiens) (P09038 whole entry, looked up): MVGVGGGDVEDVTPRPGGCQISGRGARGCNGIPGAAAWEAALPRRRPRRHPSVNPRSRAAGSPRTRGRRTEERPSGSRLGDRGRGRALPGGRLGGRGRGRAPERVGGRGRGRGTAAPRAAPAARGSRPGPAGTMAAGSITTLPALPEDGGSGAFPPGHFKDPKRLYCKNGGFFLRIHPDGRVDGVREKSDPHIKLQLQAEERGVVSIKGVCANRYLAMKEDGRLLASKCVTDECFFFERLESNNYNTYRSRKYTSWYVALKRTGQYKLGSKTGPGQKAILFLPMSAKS
Chain of Focal adhesion kinase 1 (Homo sapiens) (Q05397 whole entry, looked up): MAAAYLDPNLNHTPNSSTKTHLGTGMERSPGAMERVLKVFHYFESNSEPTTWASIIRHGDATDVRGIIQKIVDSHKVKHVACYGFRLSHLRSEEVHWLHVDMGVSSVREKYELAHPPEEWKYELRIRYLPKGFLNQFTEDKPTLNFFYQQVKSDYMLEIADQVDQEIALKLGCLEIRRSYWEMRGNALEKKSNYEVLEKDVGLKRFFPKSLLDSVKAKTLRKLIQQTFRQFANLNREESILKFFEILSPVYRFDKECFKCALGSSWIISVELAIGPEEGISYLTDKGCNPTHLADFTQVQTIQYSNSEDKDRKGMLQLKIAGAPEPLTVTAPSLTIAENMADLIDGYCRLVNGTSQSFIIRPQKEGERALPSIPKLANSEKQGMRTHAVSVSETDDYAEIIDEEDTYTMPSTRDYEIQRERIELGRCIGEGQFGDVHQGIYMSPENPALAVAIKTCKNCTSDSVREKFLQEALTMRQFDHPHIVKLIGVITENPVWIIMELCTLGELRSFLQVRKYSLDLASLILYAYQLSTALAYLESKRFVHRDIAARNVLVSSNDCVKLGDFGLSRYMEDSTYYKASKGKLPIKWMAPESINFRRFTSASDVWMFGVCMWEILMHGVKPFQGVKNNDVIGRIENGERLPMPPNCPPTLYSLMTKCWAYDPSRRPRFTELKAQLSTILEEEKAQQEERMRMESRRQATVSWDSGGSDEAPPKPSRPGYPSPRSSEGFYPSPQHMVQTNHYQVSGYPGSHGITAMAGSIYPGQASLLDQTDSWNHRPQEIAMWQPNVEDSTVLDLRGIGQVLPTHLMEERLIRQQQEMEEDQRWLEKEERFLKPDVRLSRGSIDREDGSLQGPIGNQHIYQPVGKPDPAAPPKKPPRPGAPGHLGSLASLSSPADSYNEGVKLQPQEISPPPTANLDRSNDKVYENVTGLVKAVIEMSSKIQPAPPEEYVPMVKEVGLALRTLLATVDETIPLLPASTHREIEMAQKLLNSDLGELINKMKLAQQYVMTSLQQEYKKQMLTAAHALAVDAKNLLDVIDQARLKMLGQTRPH
Chain of Follistatin (Homo sapiens) (P19883 whole entry, looked up): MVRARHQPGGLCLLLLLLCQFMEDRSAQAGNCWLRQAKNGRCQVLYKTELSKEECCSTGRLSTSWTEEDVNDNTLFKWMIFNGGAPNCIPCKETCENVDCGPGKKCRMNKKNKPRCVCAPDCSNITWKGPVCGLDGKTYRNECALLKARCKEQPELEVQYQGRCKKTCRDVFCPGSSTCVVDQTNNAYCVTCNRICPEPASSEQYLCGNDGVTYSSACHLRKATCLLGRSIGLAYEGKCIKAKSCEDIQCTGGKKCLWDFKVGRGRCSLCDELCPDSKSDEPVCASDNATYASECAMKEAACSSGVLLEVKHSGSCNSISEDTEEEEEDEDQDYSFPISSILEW

On to `COCCCNC(=O)[C@@H]1c2ccccc2C(=O)N(CC23CC4CC(CC(C4)C2)C3)[C@H]1c1ccc(CO)cc1`, for which the composite z-score in test [1] is -0.348; in test [2], 0.816; in test [3], 0.412; in test [4], -0.434; in test [5], 1.39; in test [6], 0.875. Moreover, the composite z-score in test [8] is 0.19; in test [9] it was 0.728; in [11], 1.01; in [16] it was -0.269; in test [17] it was 0.266; in [18], 0.306. The composite z-score was 0.262 in test [19] and 1.03 in test [20]. Also, the z-score in [7] was -0.648; in test [10] it was 0.438 (inactive); in [12] it was -4.78 (inactive); in test [13], -0.689 (inactive); in test [14], -0.0259 (inactive); in [15], -1.07 (inactive).

As to `C[C@H]1C2[C@H](Cc3ccccc3)NC(=O)[C@]23C(=O)N[C@H](Cc2ccccc2)C(=O)N[C@@H](Cc2ccccc2)C(=O)NC/C=C\C/C=C/C3[C@@H]2O[C@]12C` (stereo not given in full), the composite z-score in test [1] was 0.133; in [2], -0.318; in [3], 0.838; in test [4], -1.84; in test [5], 0.162; in test [6] it was 0.0748. The composite z-score in [8] is -0.0066; in test [9], -0.125; in [11], 0.0327; in test [16], -0.214; in test [17], 0.173; in [18], -0.0236. In addition, the results for the composite z-score in [19] and in test [20] were 0.147 and 1.65, respectively. Also, the z-score in test [7] was 0.298; in test [10], -1.06 (inactive); in test [12], -3.18 (inactive); in test [13], 0.593 (inactive); in test [14], 0.311 (inactive); in test [15], -1.85 (inactive).

With `COC(=O)[C@@]1(Cc2ccccc2)[C@H]2c3cc(C(=O)N4CCCC4)n(CCN4CNCC4=O)c3C[C@H]2CN1C(=O)c1ccccc1`, the composite z-score was 0.361 in test [1]; 1.21 in test [2]; 1.72 in test [3]; 0.728 in [4]; 0.257 in test [5]; -0.709 in test [6]. Further, the composite z-score is -0.0783 in [8]; 0.342 in [9]; -0.042 in [11]; 2.04 in test [16]; 0.202 in [17]; -0.0625 in test [18]. The values for the composite z-score in [19] and in test [20] were 1.02 and -0.535, respectively. Besides, the z-score in test [7] is 0.791; in [10], 2.42 (inactive); in [12], -0.119 (inactive); in test [13] it was 0.351 (inactive); in test [14], -0.182 (inactive); in test [15], -0.768 (inactive).

`COC(=O)Cn1c(C(=O)N2CCCC2)cc2c1C[C@H]1CN(C(=O)c3ccccc3)[C@@](Cc3ccccc3)(C(=O)OC)[C@@H]21`: the composite z-score in test [1] was 1.64; in [2], 0.684; in test [3] it was 0.714; in test [4] it was 1.01; in test [5], 0.0488; in [6] it was -0.684. The composite z-score is 0.142 in test [8]; 1.43 in [9]; -0.0963 in [11]; 0.344 in [16]; 0.158 in test [17]; -0.531 in test [18]. Besides, the composite z-score is -0.0683 in test [19] and -1.04 in test [20]. In addition, the z-score is 0.367 in [7]; 0.659 (inactive) in test [10]; -0.259 (inactive) in [12]; -0.195 (inactive) in test [13]; -0.572 (inactive) in [14]; -0.402 (inactive) in test [15].

Turning to `COc1cc(Cc2cc3c(c(CCc4ccccc4)n2)[Si](C(C)C)(C(C)C)OC3)cc(OC)c1OC`, the composite z-score in test [1] is 0.151; in [2] it was -0.162; in [3], 0.0612; in test [4], -0.386; in test [5] it was 0.694; in test [6] it was 0.263. For the same compound, the composite z-score in [8] was 0.48; in [9], -0.14; in [11], -0.179; in [16], 0.977; in test [17], -0.159; in [18], 0.1. For the same compound, the composite z-score in [19] worked out at 0.0658; in test [20] it was 0.553. In addition, the z-score in test [7] is 1.51; in test [10], 0.874 (inactive); in [12], -1.86 (inactive); in [13], -0.554 (inactive); in test [14], -0.0989 (inactive); in [15], 0.132 (inactive).
